Dicer inh: inhibitors of Dicer pre-microRNA processing, primary screen, biochemical, cat-ELCCA, chemiluminescence; AID 1347074, 2019; cat-ELCCA pre-miR-21 Dicer processing; hits give high values; Endoribonuclease Dicer (Homo sapiens), Q9UPY3; hit rate 6% among 47,000; z-score at 25 µM; in the data active = z-score above about 3, passing the limit was not always enough;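 also: higher signal means more uncleaved substrate so more Dicer inhibition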
Hits are given with their value; i = inactive. The full list was thinned out, with hits kept by preference.

SMILES | Dicer inh
CC(C(=O)NNC(=O)C(C)(C)C)n1nnc(-c2cc(C(F)(F)F)cc(C(F)(F)F)c2)n1 (centres undefined) | 3.75
COC(=O)c1c(C)oc2ccc(OCc3ccc(C)cc3)cc12 | i
Cc1ccc(-c2cc3nccc(-c4cc(C)ccc4O)n3n2)cc1 | i
COC(=O)CSc1cc(C)nc(N)n1 | i
C/C(COc1ccc(Cl)cc1Cl)=N\O | i
Cc1ccc(OC2CCS(=O)(=O)C2)cc1 (centres undefined) | i
Cc1cc2ccccc2n2c(SCC(=O)c3ccc4c(c3)OCCO4)nnc12 | i
Cc1ccc2c(=O)c(CN3CCCCC3C)c(C)[nH]c2c1C (centres undefined) | i
O=S(=O)(Nc1nc2ccccc2nc1Nc1ccc(Cl)cc1)c1ccccc1 | i
O=C1CC(c2ccccc2)CC(=O)N1c1ccc(Oc2ccc(Cl)cc2)cc1 | i
CCOC(=O)CSc1nc(C)c2cc(OC)ccc2n1 | 3.6
Cc1ccc(S(=O)(=O)n2ccnc2C)cc1C | i
CSc1ccccc1NC(=O)Cn1cnc([N+](=O)[O-])n1 | i
CN(C)/C=C/C(=O)c1ccc(C#N)cc1 | i
O=c1oc(-c2ccc(Cl)cc2)nnc1-c1ccccc1 | i
CCOC(=O)c1c(CN(C)C)n(C)c2cc(Br)c(O)c(CN(C)C)c12 | i
S=C(NCCn1ccnc1)Nc1ccc(Cl)cc1 | i
CSC(N)=Nc1cc(Cl)ccc1Cl | i
O=C1c2c(O)ccc(O)c2C(=O)c2c(NCCNCCO)ccc(NCCNCCO)c21 | 21
COc1ccc(C(=O)/C=C/Oc2ccc(Cl)cc2)cc1 | 4.4
CCCCN1Cc2c(n(CC(=O)c3ccc(OC)cc3)c3cc(-c4ccccc4)nn3c2=O)C1=O | i
CCCCOC(=O)c1cc([N+](=O)[O-])cc2c1-c1ccc([N+](=O)[O-])cc1/C2=N\N | i
O=C(Cn1nnc(-c2ccccc2C(F)(F)F)n1)NNS(=O)(=O)c1cccc(Cl)c1 | i
CCOC(=O)c1cc(-n2cccc2)ccc1N1CCCCC1 | i
CCn1c(-c2ccccc2Cl)n[nH]c1=S | i
SMILES | Dicer inh
CCOC(=O)c1sc(SC)c2c1CCc1cnc(SCC(=O)Nc3ccc(Cl)cc3)nc1-2 | i
Cc1ccc(C2CC(=O)c3c(S(C)=O)sc(C#N)c3C2)cc1 (centres undefined) | 3.6
CCCCc1c(C)nc2c(OC)cccc2c1SCCC(=O)O | 3.5
C#CCSc1ncc(-c2ccc(Cl)cc2)n1C | i
O=S(=O)(Oc1ccccc1)c1ccc2c(c1)Cc1cc(S(=O)(=O)Oc3ccccc3)ccc1-2 | i
CC(=O)Nc1ccc(-n2sc3c(c2=S)-c2ccccc2NC3(C)C)cc1 | 5.3
COC(=O)C1=C(C)NC2=C(C(=O)CCC2)C1c1ccc(-c2cccs2)s1 (centres undefined) | i
O=C(O)c1nccnc1C(=O)NCc1csc2ccccc12 | i
O=C(Cn1cc(C(=O)c2ccco2)c2ccccc21)Nc1ccc(F)cc1 | i
CCCOC(=O)c1ccc2c(c1)C(=O)NC2=O | i
O=C(O)c1[nH]c2ccc([N+](=O)[O-])cc2c1-c1ccccc1 | i
Cc1cc2oc(-c3ccccc3C(=O)O)cc(=O)c2cc1C | i
N#C/C(=C\Nc1cc(Cl)cc(Cl)c1)S(=O)(=O)c1ccccn1 | i
CC(=O)Oc1ccc2c(=O)c(Oc3ccc(Cl)cc3)c(C(F)(F)F)oc2c1 | i
COC(=O)C1=C(C)NC(C)=C(C(=O)OCC(C)C)C1c1ccccc1[N+](=O)[O-] (centres undefined) | 3.9
O=C1CC(c2cccs2)CC2=C1C1c3ccccc3C(=O)N1c1ccccc1N2 (centres undefined) | i
O=C1CC2(CCCC2)C(=O)N1C1CCN(c2nccc(C(F)(F)F)n2)CC1 | i
CCOC(=O)C(Cc1c[nH]c2ccccc12)NS(=O)(=O)c1ccc(Cl)cc1 (centres undefined) | i
CC(C)(C)c1nc2sc3c(c2c(=O)[nH]1)CCCC3 | 5.3
COc1ccc(C(=O)/C=C/Sc2cc(Cl)ccc2Cl)cc1 | i
O=C(NNC(=S)NCC1CC1)C1CC1 | 3.4
O=c1c2c(nc(NCCCO)n1-c1ccccc1)-c1ccccc1CC21CCCCC1 | 4.3
O=C(Cn1c2ccccc2n2nc(-c3ccco3)nc12)c1cccs1 | i
COc1cccc(C2c3c(oc4ccccc4c3=O)C(=O)N2c2ccccn2)c1 (centres undefined) | i
Cc1ccccc1-n1c(N)cc(=O)n(Cc2cccs2)c1=O | i
SMILES | Dicer inh
O=[N+]([O-])c1cccc(-c2nnn(Cc3c(F)cccc3Cl)n2)c1 | i
CCOC(=O)c1ccc(N2C(=O)CS(=O)(=O)CC2=O)cc1 | i
O=C(Nc1ccc(Cl)cc1)ON=C1CC2CCCC(C1)N2Cc1ccccc1 | i
COc1ccc(/C=C/c2nn3c(-c4ccccc4Cl)nnc3s2)cc1 | i
CC(C)(C)c1cc2nc(C(F)(F)F)cc(N3CCNCC3)n2n1 | i
N#C/C(=N\Nc1ccc(OC(F)(F)F)cc1)C(=O)c1ccsc1 | i
COc1cc(OC)cc(N2C(=O)c3nccnc3C2=O)c1 | i
FC(F)(F)c1ccccc1N/N=C/c1c(Br)sc2ccc(Cl)cc12 | i
C=CCN1C(=O)C(O)(CC(=O)c2ccc(C)cc2)c2ccccc21 (centres undefined) | i
Cc1ccc(NS(=O)(=O)c2ccc(S(N)(=O)=O)cc2)cc1 | i
O=C1NC(c2ccc(Cl)cc2)Nc2ccccc21 (centres undefined) | i
COc1ccc(-c2cc(-c3ccccc3O)[nH]n2)cc1OC | 5
O=C(NC1CCCC1)C1CC(c2c(F)cccc2Cl)=NO1 (centres undefined) | i
NN1CC(=O)N(c2ccccc2F)CC1=O | i
Cc1ccc(N2C(=O)C3C4c5ccccc5C(C(=O)O)(c5ccccc54)C3C2=O)cc1 (centres undefined) | i
Nc1ncnc2c1nc(N1CCCCC1)n2[C@H]1O[C@@H](CO)[C@H](O)[C@@H]1O | i
O=c1oc(-c2cccnc2Oc2ccccc2)nc2cccc(F)c12 | i
Cc1ccc(Cc2cn3cc(-c4ccc(Br)cc4)nc3s2)cc1 | i
OCCCc1nc2ccccc2n1CCCOc1ccc(Cl)cc1 | i
Oc1ccccc1/C=N/C(/N=C/c1ccccc1O)c1ccccc1O | i
Cc1ccc(S(=O)(=O)n2c(=O)oc3cc(Cl)ccc32)cc1 | 16
FC(F)(F)c1cccc(NC(=S)N2CCCc3ccccc32)c1 | i
COC(=O)c1c(C)oc2ccc(OC(=O)N3CCOCC3)cc12 | 5.7
O=S(=O)(c1ccccc1)N1CCSC1c1ccc(Br)cc1 (centres undefined) | i
O=C(NCc1ccccn1)c1cc2n(n1)C(C(F)(F)F)CC(c1ccco1)N2 (centres undefined) | i
SMILES | Dicer inh
COc1ccc(OC(=O)c2c(C)nn(-c3ccccc3)c2C)cc1 | i
Cc1cc2n(n1)C(c1ccsc1)Nc1c(C)cccc1-2 (centres undefined) | i
COc1cc(C(=O)NNC(=O)c2cc(Cl)cc(Cl)c2)c(-n2c(C)ccc2C)cc1OC | i
CCOC(=O)c1c(CN2CCOCC2)oc2ccc(OC)cc12 | 3.5
COc1ccc(C2C(C(=O)c3cccs3)=C(O)C(=O)N2CCCn2ccnc2)cc1 (centres undefined) | i
O=C(NC(=O)N1CCc2c([nH]c3ccccc23)C1C(F)(F)F)c1ccccc1 (centres undefined) | 7.5
CC1CC(NC(=S)NCc2csc3ccccc23)CC(C)(C)C1 (centres undefined) | i
CCN1c2cc(NC(C)=O)ccc2C(C)CC1(C)C (centres undefined) | i
CCOC(=O)C(=CN(C1=NCC(C)S1)c1ccc(F)c(Cl)c1)C(=O)OCC (centres undefined) | i
COc1ccc(-c2cc(=O)c3cc(OC(=O)c4cccnc4)ccc3o2)cc1 | i
CN(C)c1ncnc2c1C(c1ccc(Br)cc1)c1c(ncnc1N(C)C)O2 | 5

High-throughput results as filed in PubChem.
